For assay [1], the target named is Retinoic acid receptor RXR-alpha (Homo sapiens) (UniProt P19793). Description: ATG_RXRa_TRANS: Attagene TRANS-FACTORIAL HepG2 Assay for human Retinoid X Receptor alpha (RXRa) (AID 2283012; active = hit-call score of the fitted dose curve at least 0.9, where 1 is the maximum). Put shortly: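 Cells (HepG2) carried transiently transfected GAL4-responsive reporter units. Following a 24 h chemical incubation, reporter mRNA induction was read via RT-PCR fragment analysis; DMSO served as negative control and baseline.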

The target in assay [2] is human Retinoid X Receptor beta (RXRb), RXRB (gene 6257) (UniProt P28702). Kind of assay: ATG_RXRb_TRANS: Attagene TRANS-FACTORIAL HepG2 Assay for human Retinoid X Receptor beta (RXRb) (AID 2283013; active = hit-call score of the fitted dose curve at least 0.9, where 1 is the maximum). Put shortly:
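Multiplexed TRANS reporter assay in HepG2; 24 h dosing; reporter mRNA by RT-PCR/CE fluorescence; gain-of-signal relative to DMSO.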

Read-out in assay [3]: E-selectin (Homo sapiens) (UniProt P16581)
Description: BSK_3C_Eselectin: BioMAP Diversity Plus: 3C Assay for Eselectin Biomarker Activity (AID 2283015).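 As to outcome: cell surface E-selectin protein quantified by ELISA 24 h after dosing.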 The following applies: primary human endothelial cells (HUVEC); actives raise or lower the signal. Put shortly: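 Human vascular endothelium from umbilical vein is exposed to test chemicals for 24 h. E-selectin levels are read by ELISA and compared with DMSO controls.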

Read-out in assay [4]: Interleukin-1 alpha (IL1a), IL1A (gene 3552)
Kind of assay: BSK_BE3C_IL1a: BioMAP Diversity Plus: BE3C Assay for Interleukin-1 alpha (IL1a) Biomarker Activity (AID 2283016). The following applies: primary human bronchial epithelial cells; actives raise or lower the signal. The procedure, abridged: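 Cultures of primary human bronchial epithelial cells receive test chemical. After 24 h, IL-1a is quantified by ELISA, while parallel wells are fixed in TCA and SRB-stained for total protein. Changes in either direction are fitted relative to DMSO.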

Read-out in assay [5]: Monocyte Chemoattractant Protein-1 (MCP1), CCL2 (gene 6347)
Description: BSK_3C_MCP1: BioMAP Diversity Plus: 3C Assay for Monocyte Chemoattractant Protein-1 (MCP1) Biomarker Activity (AID 2283017). The following applies: primary human endothelial cells (HUVEC); actives raise or lower the signal. The procedure, abridged:
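Endothelial cells from human umbilical vein are dosed with chemical, cultured 24 h, then assayed for MCP-1 by ELISA; both increases and decreases are modelled against DMSO controls.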

Read-out in assay [6]: Monocyte Chemoattractant Protein-1 (MCP1), CCL2 (gene 6347)
Kind of assay: BSK_4H_MCP1: BioMAP Diversity Plus: 4H Assay for Monocyte Chemoattractant Protein-1 (MCP1) Biomarker Activity (AID 2283018). The following applies: primary human endothelial cells (HUVEC); actives raise or lower the signal. The procedure, abridged: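 Readout: MCP-1 ELISA on compound-treated HUVEC, sampled 24 h post-dosing. Baseline and negative control DMSO; bidirectional fit. Overt toxicity checked alongside by sulforhodamine B protein staining at time of biomarker measurement.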

Read-out in assay [7]: Human Leukocyte Antigen - DR isotype (HLADR), HLA-DRA (gene 3122)
Description: BSK_3C_HLADR: BioMAP Diversity Plus: 3C Assay for Human Leukocyte Antigen - DR isotype (HLADR) Biomarker Activity (AID 2283019).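 As to outcome: ELISA of cell-surface HLA-DR on HUVEC 24 h after dosing.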 The following applies: primary human endothelial cells (HUVEC); actives raise or lower the signal. Put shortly:
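Endothelial cells from human umbilical vein are treated with test chemical; after 24 h, HLA-DR levels are measured by ELISA. Data are fitted in both directions using DMSO as the baseline.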

Read-out in assay [8]: Interleukin-8 (IL8), CXCL8 (gene 3576)
Kind of assay: BSK_3C_IL8: BioMAP Diversity Plus: 3C Assay for Interleukin-8 (IL8) Biomarker Activity (AID 2283020). The following applies: primary human endothelial cells (HUVEC); actives raise or lower the signal. Put shortly:
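Human vascular endothelial cells (umbilical vein) in the 3C system; IL-8 level detected by ELISA at 24 h post-dose, with DMSO as baseline.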

Assay [9] can be described thus: BSK_3C_SRB: Viability Assessment in the BioMAP Diversity Plus: 3C Assay (AID 2283023).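 Also: fitted both ways against DMSO so a hit may be signal rise or drop.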 The following applies: primary human endothelial cells (HUVEC). Put shortly:
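Cells were dosed with chemical, cultured 24 h, fixed with 10% TCA, stained with 0.1% SRB and read at 560 nm. Human umbilical vein endothelium was used; DMSO served as negative control and baseline.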

Read-out in assay [10]: Matrix Metallopeptidase 1 (MMP1), MMP1 (gene 4312)
Description: BSK_BE3C_MMP1: BioMAP Diversity Plus: BE3C Assay for Matrix Metallopeptidase 1 (MMP1) Biomarker Activity (AID 2283024). The following applies: primary human bronchial epithelial cells; actives raise or lower the signal. Put shortly: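 Dose cells, wait 24 h, run MMP1 ELISA; cells are human bronchial epithelial primaries. Both increases and decreases relative to DMSO counted.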

Read-out in assay [11]: Pselectin, SELP (gene 6403)
Description: BSK_4H_Pselectin: BioMAP Diversity Plus: 4H Assay for Pselectin Biomarker Activity (AID 2283026). The following applies: primary human endothelial cells (HUVEC); actives raise or lower the signal. The procedure, abridged:
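Human vascular endothelium from umbilical vein; P-selectin measured by ELISA at 24 h post-dose, with cytotoxicity checked by sulforhodamine B total-protein staining in parallel cultures (0.1% SRB after 10% TCA fixation, read at 560 nm).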

Assay [12] is described as follows: BSK_4H_SRB: Viability Assessment in the BioMAP Diversity Plus: 4H Assay (AID 2283027).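 Also: cells exposed to compound for 24 h before staining.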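 As to AC50: curves fitted both ways versus DMSO so AC50 may be loss or gain.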 The following applies: primary human endothelial cells (HUVEC). Put shortly:
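Human umbilical vein endothelial cells were dosed with chemical and, after 24 h, fixed with 10% TCA, stained with 0.1% sulforhodamine B, and read at 560 nm to give total protein as a cytotoxicity measure. Bidirectional fitting relative to DMSO control.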

A short description of assay [13]: BSK_BE3C_SRB: Viability Assessment in the BioMAP Diversity Plus: BE3C Assay (AID 2283028). The following applies: primary human bronchial epithelial cells. The procedure, abridged: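 Overt cytotoxicity was assessed as total protein in confluent human primary bronchial epithelial cultures 24 h after chemical addition, using 0.1% sulforhodamine B staining read at 560 nm.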

Read-out in assay [14]: Thrombomodulin, THBD (gene 7056)
Kind of assay: BSK_3C_Thrombomodulin: BioMAP Diversity Plus: 3C Assay for Thrombomodulin Biomarker Activity (AID 2283029). The following applies: primary human endothelial cells (HUVEC); actives raise or lower the signal. Put shortly: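 Thrombomodulin ELISA, human primary HUVEC, 24 h post-dose; data fitted in both directions relative to DMSO.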

Read-out in assay [15]: Urokinase-type plasminogen activator receptor (uPAR), PLAUR (gene 5329)
Description: BSK_4H_uPAR: BioMAP Diversity Plus: 4H Assay for Urokinase-type plasminogen activator receptor (uPAR) Biomarker Activity (AID 2283030). The following applies: primary human endothelial cells (HUVEC); actives raise or lower the signal. Put shortly:
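Chemicals are dosed onto human vascular endothelial primary cells (umbilical vein). After 24 h, uPAR is read by ELISA. Gain or loss of signal is fitted relative to DMSO.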

Read-out in assay [16]: Vascular endothelial growth factor receptor 2 (Homo sapiens) (UniProt P35968)
Kind of assay: BSK_4H_VEGFRII: BioMAP Diversity Plus: 4H Assay for Vascular endothelial growth factor receptor 2 (VEGFR2) Biomarker Activity (AID 2283031). The following applies: primary human endothelial cells (HUVEC); actives raise or lower the signal. Put shortly:
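VEGFRII levels on human vascular endothelial primary cells were determined by ELISA at 24 hours post-dosing, with gain- or loss-of-signal fitted against DMSO controls.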

Assay [17] concerns the target human Thyroid Receptor alpha (THRa1), THRA (gene 7067) (UniProt P10827). Kind of assay: ATG_THRa1_TRANS: Attagene TRANS-FACTORIAL HepG2 Assay for human Thyroid Receptor alpha (THRa1) (AID 2283014; active = hit-call score of the fitted dose curve at least 0.9, where 1 is the maximum). The procedure, abridged: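 First, HepG2 cells receive multiple GAL4-UAS reporter units and the chimeric receptor. They are then dosed for 24 h, after which RNA is reverse-transcribed, amplified, labelled, HpaI-cut and sized by capillary electrophoresis; gain relative to DMSO is scored.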

The target in assay [18] is human Vitamin D Receptor (VDR), VDR (gene 7421) (UniProt P11473). Kind of assay: ATG_VDR_TRANS: Attagene TRANS-FACTORIAL HepG2 Assay for human Vitamin D Receptor (VDR) (AID 2283022; active = hit-call score of the fitted dose curve at least 0.9, where 1 is the maximum). The procedure, abridged:
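Fluorescence of labelled reporter cDNA fragments, resolved by capillary electrophoresis, gives mRNA induction after 24 h treatment of HepG2 cells carrying transfected Gal4-fusion reporter units. Activity is fitted in the positive direction with DMSO as baseline.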

Read-out in assay [19]: Human Leukocyte Antigen - DR isotype (HLADR), HLA-DRA (gene 3122)
Description: BSK_BE3C_HLADR: BioMAP Diversity Plus: BE3C Assay for Human Leukocyte Antigen - DR isotype (HLADR) Biomarker Activity (AID 2283032). The following applies: primary human bronchial epithelial cells; actives raise or lower the signal. Put shortly:
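Signal came from an ELISA for HLA-DR in human bronchial epithelial primary cells harvested 24 h after treatment; gain- and loss-of-signal fitting used DMSO controls as reference.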

Records with an inconclusive call do not appear. Activity calls are given as the source filed them. The calls were made as follows, unless noted: active = hit-call score of the fitted dose curve at least 0.9, where 1 is the maximum; inactive = score below 0.9.

Chain of human Vitamin D Receptor (VDR), VDR (gene 7421) (P11473 whole entry, looked up, the tested form may be a part): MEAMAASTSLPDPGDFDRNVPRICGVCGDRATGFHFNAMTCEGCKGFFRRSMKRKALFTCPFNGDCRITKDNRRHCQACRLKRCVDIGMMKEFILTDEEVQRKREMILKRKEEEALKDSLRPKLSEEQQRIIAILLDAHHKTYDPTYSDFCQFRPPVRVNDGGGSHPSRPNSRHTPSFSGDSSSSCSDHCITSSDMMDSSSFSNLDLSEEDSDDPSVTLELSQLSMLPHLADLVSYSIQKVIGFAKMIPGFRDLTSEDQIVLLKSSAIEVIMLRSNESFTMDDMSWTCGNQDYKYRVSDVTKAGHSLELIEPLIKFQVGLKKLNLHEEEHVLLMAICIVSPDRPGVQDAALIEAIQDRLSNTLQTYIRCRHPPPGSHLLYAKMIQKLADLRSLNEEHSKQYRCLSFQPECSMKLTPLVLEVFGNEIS
Chain of Retinoic acid receptor RXR-alpha (Homo sapiens) (P19793 whole entry, looked up, the tested form may be a part): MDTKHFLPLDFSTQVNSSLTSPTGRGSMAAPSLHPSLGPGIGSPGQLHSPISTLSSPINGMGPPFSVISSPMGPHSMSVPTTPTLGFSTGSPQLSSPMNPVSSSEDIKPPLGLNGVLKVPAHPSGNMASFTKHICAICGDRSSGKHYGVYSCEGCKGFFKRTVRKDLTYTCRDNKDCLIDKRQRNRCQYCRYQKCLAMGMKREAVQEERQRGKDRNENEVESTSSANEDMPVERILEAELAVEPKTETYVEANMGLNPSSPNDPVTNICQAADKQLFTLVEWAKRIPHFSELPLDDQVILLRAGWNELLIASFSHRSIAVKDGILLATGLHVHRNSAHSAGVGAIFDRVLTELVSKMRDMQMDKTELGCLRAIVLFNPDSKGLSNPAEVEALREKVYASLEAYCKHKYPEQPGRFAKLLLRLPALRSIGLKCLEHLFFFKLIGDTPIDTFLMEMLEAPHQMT
Chain of human Retinoid X Receptor beta (RXRb), RXRB (gene 6257) (P28702 whole entry, looked up): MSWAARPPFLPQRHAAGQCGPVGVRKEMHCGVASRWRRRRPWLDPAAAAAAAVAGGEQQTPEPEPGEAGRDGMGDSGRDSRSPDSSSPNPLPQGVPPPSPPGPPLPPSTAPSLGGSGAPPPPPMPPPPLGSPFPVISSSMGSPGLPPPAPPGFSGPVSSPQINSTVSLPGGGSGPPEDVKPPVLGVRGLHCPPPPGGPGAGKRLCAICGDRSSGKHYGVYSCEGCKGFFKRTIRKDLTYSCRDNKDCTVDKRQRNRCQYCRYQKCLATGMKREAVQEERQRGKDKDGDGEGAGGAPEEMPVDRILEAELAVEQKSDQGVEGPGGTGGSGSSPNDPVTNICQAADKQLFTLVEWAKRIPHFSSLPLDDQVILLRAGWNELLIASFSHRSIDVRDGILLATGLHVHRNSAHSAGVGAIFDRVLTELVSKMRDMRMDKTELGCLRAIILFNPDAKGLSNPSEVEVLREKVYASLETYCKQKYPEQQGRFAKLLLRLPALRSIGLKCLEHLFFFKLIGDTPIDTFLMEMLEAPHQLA
Chain of E-selectin (Homo sapiens) (P16581 whole entry, looked up): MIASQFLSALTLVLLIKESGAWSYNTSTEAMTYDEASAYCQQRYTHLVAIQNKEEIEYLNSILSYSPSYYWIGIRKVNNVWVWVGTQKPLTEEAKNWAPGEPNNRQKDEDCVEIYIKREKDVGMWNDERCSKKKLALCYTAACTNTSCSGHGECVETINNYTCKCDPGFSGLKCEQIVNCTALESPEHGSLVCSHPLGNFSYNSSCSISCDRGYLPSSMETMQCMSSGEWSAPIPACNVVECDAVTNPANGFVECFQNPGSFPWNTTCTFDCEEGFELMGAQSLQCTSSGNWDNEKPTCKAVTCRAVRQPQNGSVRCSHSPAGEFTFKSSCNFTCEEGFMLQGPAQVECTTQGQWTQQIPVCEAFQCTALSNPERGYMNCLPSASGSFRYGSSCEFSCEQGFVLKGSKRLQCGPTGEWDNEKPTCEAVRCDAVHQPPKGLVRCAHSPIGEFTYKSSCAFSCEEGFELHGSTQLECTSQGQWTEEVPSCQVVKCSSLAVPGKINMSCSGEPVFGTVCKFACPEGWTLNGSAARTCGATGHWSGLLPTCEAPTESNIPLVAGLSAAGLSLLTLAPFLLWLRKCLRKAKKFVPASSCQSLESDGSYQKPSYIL
Chain of human Thyroid Receptor alpha (THRa1), THRA (gene 7067) (P10827 whole entry, looked up, the tested form may be a part): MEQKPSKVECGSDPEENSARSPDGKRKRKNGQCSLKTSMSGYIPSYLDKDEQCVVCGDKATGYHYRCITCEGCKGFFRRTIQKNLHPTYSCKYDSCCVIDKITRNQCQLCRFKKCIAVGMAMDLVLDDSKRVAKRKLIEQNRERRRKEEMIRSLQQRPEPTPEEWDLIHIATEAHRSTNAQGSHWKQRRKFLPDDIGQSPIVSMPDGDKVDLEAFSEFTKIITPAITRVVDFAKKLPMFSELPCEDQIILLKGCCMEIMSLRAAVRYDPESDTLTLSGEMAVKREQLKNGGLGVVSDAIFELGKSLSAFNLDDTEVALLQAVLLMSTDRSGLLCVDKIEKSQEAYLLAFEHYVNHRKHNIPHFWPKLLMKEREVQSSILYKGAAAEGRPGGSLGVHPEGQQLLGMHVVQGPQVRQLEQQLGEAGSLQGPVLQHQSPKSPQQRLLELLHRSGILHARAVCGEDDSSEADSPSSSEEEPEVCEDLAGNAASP

In the case of `CCCCCCCCCC=O`, the compound was called inactive in assay [1], in [3], in assay [4], in [5], in assay [6] and in assay [8]. The result in [9], in [10], in [11], in assay [12], in assay [13] and in [14] was inactive. For the same compound, the outcome in assay [15] and in [16] was inactive. The figures for the AC50 in [2] and in assay [7] were 59 µM (active) and 32.3 µM (active), respectively.
`Nc1cc(N)cc(C(=O)O)c1`: the outcome in assay [1] and in [17] was inactive.
As to `COC(=O)OC`, the compound was called inactive in assay [1], in assay [2] and in [18].
In the case of `CC(=O)Nc1ccccc1O`, the compound was classed as inactive in assay [1], in assay [2], in assay [3], in [4], in assay [5] and in assay [6]. In addition, the result in assay [7], in assay [8], in [18], in [9], in assay [10] and in [11] was inactive. Besides, the result in assay [12], in assay [13], in assay [14], in [15], in assay [16] and in assay [19] was inactive.
With `Fc1c(F)c(F)c(Br)c(F)c1F`, the compound was classed as inactive in assay [1], in assay [2] and in assay [18].
For the compound `CCC(=O)OCCC(C)CCC=C(C)C` (configuration not stated), the outcome in assay [1], in assay [2] and in assay [18] was inactive.
Consider `CC(C)=CCC[C@](C)(O)[C@@H]1CC=C(C)CC1`, for which the outcome in assay [1], in assay [2] and in assay [18] was inactive.
Turning to `C[Si](O[Si](C)(C)C)O[Si](C)(C)C`, the outcome in [1] and in [18] was inactive. Moreover, the AC50 – broadly, the concentration at which the activity in the assay is half-maximal – in [2] is 61.7 µM (active).
Regarding `CCc1ccc(C=O)cc1`, the result in assay [1], in assay [2] and in assay [18] was inactive.
As to `Cc1cc(C2(c3cc(C)c(O)cc3C)OS(=O)(=O)c3ccccc32)c(C)cc1O`, the call in assay [1], in assay [2], in assay [3], in assay [4], in [5] and in assay [6] was inactive. The outcome in [7], in assay [8], in [9], in assay [10], in [11] and in assay [12] was inactive. The result in assay [13], in assay [14], in assay [15] and in [16] was inactive.
Regarding `COC(=O)Cc1cccc2ccccc12`, the result in [1] and in [18] was inactive. Further, the AC50 in assay [2] is 55.2 µM (active).
On to `C=C(C)[C@@H]1CCC2=CC(=O)C[C@@H](C)[C@]2(C)C1`, for which the compound was classed as inactive in [1], in [2] and in [18].
Take `C#C[C@]1(O)CC[C@H]2[C@@H]3CCC4=Cc5oncc5C[C@]4(C)[C@H]3CC[C@@]21C`: the AC50 in [1] was 120 µM (active); in [2] it was 154 µM (active); in assay [3], 1.49 µM (active); in assay [4] it was 33.4 µM (active); in assay [7] it was 20 µM (active); in [9], 3.97 µM (active). The figures for the AC50 in assay [11], in [12] and in [15] were 35.2 µM (active), 7.33 µM (active) and 3.97 µM (active), respectively. Moreover, the result in [5], in assay [6], in assay [8], in [10], in assay [13] and in assay [14] was inactive. The outcome in assay [16] was inactive.

Values taken from PubChem BioAssay (EPA / NIEHS).
